Compound activity (PubChem)
IL-1B inflam inh – inhibitors of inflammasome signaling (IL-1 beta secretion). THP-1 LPS/ATP IL-1B secretion, AlphaLISA, 16 h; active compounds read low. activity change, % at 57.5 µM. actives 4.7% (n = 360,000); in the data active means activity change below about -50%; inconclusive means mostly about -30% to -49%
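Secreted IL-1B measured by AlphaLISA bead assay after 16 h compound exposure of THP-1 cells; compounds (final up to 57.5 uM) added 1 h before LPS (250 ng/mL) and ATP (1.25 mM) stimulation; lower signal means less secretion.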
ELG1 repair inh – blocks ELG1-dependent DNA repair in HEK293T cells; actives 2.3% (n = 330,000); HEK293T ELG1-luciferase reporter, luminescence, 16 h; DNA damage induced by 5-fluorouridine; Potency, µM (series often up to 46.1 µM), for inactives: at the highest dose activity change, negative = inhibition, hits mostly inhibitors; AID 504467; further: potency means the concentration at half of the fitted maximal effect; nearly all actives have a fitted effect of over 55% in size
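Luminescence from the luciferase reporter, measured 30 min after ONE-Glo reagent at room temperature, was the read-out. Beforehand, 2,000 cells per well were exposed for 16 hr at 37 °C to 5-fluorouridine together with compound or vehicle.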
Giardia kill – kills Giardia lamblia | activity change, % at 7.66 µM, hits read low | actives 0.15% (n = 340,000) | Giardia lamblia trophozoite viability; in the data active means activity change below about -80%; inconclusive means between about -30% and that limit;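 further: parasites exposed to compound for two days anaerobically before the ATP read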
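Trophozoite viability was measured as ATP-dependent luminescence, read 15-30 min after reagent addition. Before that, parasites at 100 cells/well were exposed to compounds for 48 h, anaerobically, at 37 deg C.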
DT40 TDP1 no CPT – qHTS for Inhibitors of human tyrosyl-DNA phosphodiesterase 1 (TDP1): qHTS in cells in absence of CPT. DT40 Tdp1-/- hTDP1 cells, no CPT, ATP luminescence, 48 h. Potency, µM (highest dose often 46.2 µM), without a hit: at the highest dose activity change, negative = growth inhibition, usual class: inhibitors. actives 15% (n = 420,000). AID 686978, 2013; further: potency means the concentration at half of the fitted maximal effect; nearly all actives have a fitted effect of over 55% in size
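Growth kinetics read by CellTiter-Glo luminescence after ≥48 hr at 37 °C. Cells: DT40 Tdp1-/- stably carrying human TDP1, 400 per well, compound exposure in the absence of CPT (DMSO vehicle).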
TDP1 inh – inhibitors of human tyrosyl-DNA phosphodiesterase TDP1. Potency, µM (titrated, usually from 130 µM), for inactives: at the highest dose activity change, negative = inhibition, usual class: inhibitors. actives 0.28% (n = 350,000). recombinant TDP1, AlphaScreen DNA substrate cleavage. AID 485290; further: potency means the concentration at half of the fitted maximal effect; nearly all actives have a fitted effect of over 40% in size
Target sequence (Q9NUW8 whole entry, looked up): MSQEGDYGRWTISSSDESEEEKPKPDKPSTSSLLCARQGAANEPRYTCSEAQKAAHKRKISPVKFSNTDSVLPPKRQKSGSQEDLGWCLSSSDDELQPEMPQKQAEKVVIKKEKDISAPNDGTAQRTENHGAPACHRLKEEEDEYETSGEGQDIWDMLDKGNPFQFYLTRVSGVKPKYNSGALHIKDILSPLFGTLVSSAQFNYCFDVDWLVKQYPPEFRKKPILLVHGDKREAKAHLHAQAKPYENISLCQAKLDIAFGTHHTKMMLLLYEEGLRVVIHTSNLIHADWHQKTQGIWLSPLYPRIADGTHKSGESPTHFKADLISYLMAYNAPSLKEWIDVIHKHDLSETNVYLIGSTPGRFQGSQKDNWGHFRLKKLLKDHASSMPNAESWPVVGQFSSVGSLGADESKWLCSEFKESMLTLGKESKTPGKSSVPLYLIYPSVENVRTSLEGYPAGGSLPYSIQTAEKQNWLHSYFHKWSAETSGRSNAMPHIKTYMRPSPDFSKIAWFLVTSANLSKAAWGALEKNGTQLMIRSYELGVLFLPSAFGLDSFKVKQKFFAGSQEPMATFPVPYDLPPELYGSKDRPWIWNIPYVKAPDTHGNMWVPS
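Enzyme-compound mixtures sat 15 min at room temperature, followed by a 5 min reaction with 15 nM final substrate and 10 min with AlphaScreen beads. Recombinant human Tdp1 was used at 1 nM final.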
TDP1 cell CPT – growth inhibition of DT40 Tdp1-/-;hTDP1 cells with camptothecin (screen for TDP1 inhibitors); chicken DT40 Tdp1-/-;hTDP1 cells + 20 nM CPT, ATP luminescence, 48 h; Potency, µM (highest dose often 46.2 µM), inactives show at the highest dose activity change, negative = growth inhibition, most hits filed as inhibitors; actives 12% (n = 420,000); further: potency means the concentration at half of the fitted maximal effect; nearly all actives have a fitted effect of over 55% in size
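Chicken DT40 Tdp1-/- cells complemented with human TDP1, 400 cells/well, exposed to compounds plus 20 nM camptothecin for at least 48 h at 37 C; viability read as ATP content by CellTiter-Glo luminescence.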
* marks the source's active call; other numbers are inactive results; ? = inconclusive; . = no result shown; [ ] = another dose, or the depositor's remark. Hits are enriched below; roughly 19% of the tested compounds scored in any of these assays. Unless noted, the call rests on the fitted dose curve; in most records, active means well fitted curve in the direction sought with a large enough effect; inconclusive means small, poorly fitted or top-dose-only effect, or another doubt; inactive means no such curve, though single readings can be large; an effect the other way counts as inactive or inconclusive. On the % scale 0 is the no-effect control and ±100 the full control effect.

SMILES | IL-1B inflam inh | ELG1 repair inh | Giardia kill | DT40 TDP1 no CPT | TDP1 inh | TDP1 cell CPT
Cc1ccc(C)c(NC(=S)N2CCN(CCO)CC2)c1 | 6 | -9% | -22 | 0% | 0% | -11%
CCN(c1ccccc1)S(=O)(=O)c1ccc2c(c1)C(C)(C)C(=O)N2C | -2 | 14% | 8 | ? | . | 5%
COc1ccc(S(=O)(=O)Nc2cc3c(cc2C(C)=O)OCO3)cc1 | 21 | 7% | 17 | 4.6µM* | 3% | 10µM*
Cc1c2cnccc2c(C)c2c1c1ccccc1n2CCOC(=O)c1ccccc1 | . | . | . | 11µM* | . | ?
O=C1CC(c2cccnc2)c2cc3c(cc2N1)OCCO3 (configuration not stated) | 5 | -19% | 10 | -14% | 2% | 1%
FC(F)(F)c1ccnc(NCc2ccco2)n1 | 1 | 11% | -29 | 12% | 4% | -3%
COc1ccc(-c2cnc3c(NC(C)=O)cc(-c4cccc(C(=O)N(C)C)c4)cn23)cc1OC | -18 | . | . | 13µM* | . | 21µM*
CCN(CC(=O)Nc1ccc(NC(C)=O)cc1)C(=O)/C=C/c1ccc(C)o1 | -5 | 26% | -12 | 16% | 3% | -1%
O=C(N/N=C/C=C/c1ccccc1)c1ccccn1 | -28 | ? | 24 | 0% | 6% | 3%
COc1ccccc1-c1cc(C(=O)N2CCN(c3ccccc3OC)CC2)no1 | -2 | -13% | 4 | ? | 3% | 18µM*
O=C(NCC(c1ccc2c(c1)OCO2)N1CCOCC1)C(=O)Nc1cccc(Cl)c1 (configuration not stated) | . | . | . | 12µM* | 0% | ?
CCS(=O)(=O)N1CCC(NC(=O)C(Cc2cccc(OC)c2OC)NC(C)=O)CC1 (configuration not stated) | 5 | 0% | 20 | 3% | . | -4%
N#CC(C#N)=C1c2cc(S(N)(=O)=O)ccc2-c2ccc(S(N)(=O)=O)cc21 | -22 | 2% | -8 | 21µM* | -2% | 16µM*
CN1C(=O)[C@H]2[C@@H](/C=C/c3ccccc3)N3C(=O)CN(Cc4ccc(-c5ccccc5)cc4)C(=O)[C@@]3(Cc3ccccc3)[C@H]2C1=O | ? | 11% | -18 | ? | . | ?
CCOC(=O)C1=C(COc2ccccc2)NC(=O)NC1c1ccc2ccccc2c1 (configuration not stated) | -5 | . | -12 | 21µM* | . | 18µM*
CCN1C(=O)c2ccccc2Sc2ccc(C(=O)NCCCN(CC(C)C)CC(C)C)cc21 | -65* | -23% | 2 | 16µM* | 8% | 15µM*
COC(=O)c1sccc1NC(=O)Nc1cccc([N+](=O)[O-])c1 | 2 | 0% | 15 | 10% | 3%[56.1 µM] | 2%
O=C(Nc1nnc(-c2ccccc2)o1)C1CCCCC1 | 17 | ? | 14 | ? | 3% | ?
CC(=O)N1CCCc2cc(S(=O)(=O)N(Cc3ccccc3)C(C)C)ccc21 | . | . | . | 16µM* | 5% | 15µM*
CCOC(=O)C1(Cc2cccc(OC)c2)CCN(CC2CC=CCC2)CC1 (configuration not stated) | 33 | ? | -1 | 23µM* | 0% | ?
COc1cc(-c2c(C#N)c(N)nc3c2CCCC3)ccc1O | 27 | -40% | 21 | 16µM* | 4% | 15µM*
CC(NC(=O)CCNC(=O)c1ccc(C(C)(C)C)cc1)c1ccccc1 (configuration not stated) | -4 | -10% | 2 | ? | 0% | ?
CC(=O)Nc1ccc(-c2ccnc3c2CC(C)(C(=O)NCc2ccc(F)c(F)c2)O3)cc1 (configuration not stated) | 46 | . | . | 3.3µM* | . | 5.8µM*
Cc1ccc(-c2ccc(CCC(=O)O)o2)cc1 | -5 | ? | 9 | -5% | 2% | -13%
CCCCN1CC[C@H]2C=CC[C@@H](C(=O)Nc3ccccc3)[C@H]2C1=O | 30 | . | -17 | -5% | . | ?
SMILES | IL-1B inflam inh | ELG1 repair inh | Giardia kill | DT40 TDP1 no CPT | TDP1 inh | TDP1 cell CPT
COc1ccc(Nc2nc3cc(Cl)c(Cl)cc3n3cnnc23)cc1Cl | . | . | . | 13µM* | 2% | ?
Cc1ccccc1-c1cccc([C@@H]2C[C@H]3[C@H](CON3C)CN2Cc2cc(Cl)cc(Cl)c2)c1 | -19 | . | 11 | 23µM* | . | ?
COc1cc(=O)n2c(c1C(=O)N(C)Cc1nonc1C)CCN(Cc1ccc(C)cc1C)CC2 | . | . | . | ? | . | -15%[9.04 µM]
CCc1ccc(NC(=O)COC(=O)/C=C/c2ccco2)cc1 | 34 | ? | -4 | ? | 25µM* | ?
CSCc1c(C(=O)NC2CCCc3ccccc32)oc2ccccc12 (configuration not stated) | -7 | 1% | 1 | ? | 7% | ?
O=C(c1cc(C(F)(F)F)cc(C(F)(F)F)c1)N1CCC2(CC1)CCN(c1ccncc1)CC2 | . | . | . | 18µM* | . | 26µM*
Cc1[nH]c(=O)[nH]c(=O)c1/C=N/NC(=O)CCNC(=O)OC(C)(C)C | -60* | -7% | -7 | 22% | 5% | -1%
COc1cccc(CN(C)C(=O)CCNC(=O)c2ccc(Br)cc2)c1 | -14 | 2% | 8 | -23% | 0% | -20%
CNC(=O)C[C@@H](N)C(=O)N[C@@H](C(=O)N[C@@H]1C(=O)N2[C@@H]1SC(C)(C)[C@@H]2C(=O)O)c1ccc(O)cc1 | . | . | . | -8% | . | 16%
O=C(Cc1ccc(S(=O)(=O)N2CCOCC2)s1)Nc1ccc(S(=O)(=O)N2CCCCC2)cc1 | -15 | ? | 18 | ? | . | 18µM*
Cc1cc(C)n(CCc2nc3c4ccccc4nc(N4CCN(c5ccc(F)cc5)CC4)n3n2)n1 | . | . | . | -12% | 1% | -8%
COC(=O)c1ccccc1NC(=O)/C=C/c1cc(OC)c(OC)c(OC)c1 | -85* | ? | 8 | 21µM* | 4% | 21µM*
Cc1cc(NS(=O)(=O)c2ccc(NC(=O)COc3ccccc3Br)cc2)no1 | . | . | . | -11% | 2% | -1%
